Measurements: PubChem BioAssay (Tox21)
Inconclusive results are not listed. Values without a mark were called inactive. Calls come from the whole dose curve.

test: cAMP Responsive Elements (CRE) small molecule agonists, cell-based qHTS assay (AID 1963590); details: CRE-bla HEK293T, beta-lactamase FRET ratio, 3 h; series mostly up to 92.4 µM; activation: at the top concentration
Method in brief: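 Cells carrying a CRE-driven beta-lactamase reporter (HEK 293T) are seeded, incubated overnight (18 h), and treated with test compounds for 3 h at 37 C; reporter activity is then detected with a FRET substrate after 2 h at room temperature.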
% is set by controls: 0 for no effect and ±100 for the full control effect.

SMILES | activation
CCOC(=O)C1=NN(c2ccccc2)C(=O)C1 | 0.705%
C=C(C)CS(=O)(=O)O | -0.186%
O=C(Cl)c1c(Cl)cccc1Cl | 0.538%
Cc1nc2ccc(CN(C)c3ccc(C(=O)N[C@@H](CCC(=O)O)C(=O)O)s3)cc2c(=O)[nH]1 | 0.509% [at 42.5 µM]
CCCCCCCCCCCCCOC(=O)CCSCCC(=O)OCCCCCCCCCCCCC | -0.927% [at 19 µM]
O=C=NCC1CCCC(CN=C=O)C1 (stereo unspecified) | 3.34%
OC/C=C/c1ccccc1 | -0.0033%
CC(C)=CC=O | -0.345%
CC(=O)c1ccc(C)cc1 | 0.0538%
CCCCCCCCCCCCOC(C)=O | -0.12%
CC1=C(C(=O)O)N2C(=O)[C@@H](NC(=O)[C@H](N)C3=CCC=CC3)[C@H]2SC1 | -0.0896% [at 42.5 µM]
CC(C)(C)c1ccc(N)cc1 | 0.723%
O=C1CCC(=O)N1Cl | 0.507%
COc1ccc(CCO)cc1 | -0.0905%
CC(=O)OCC1=C(C(=O)O)N2C(=O)[C@@H](NC(=O)CSc3ccncc3)[C@H]2SC1 | -0.348% [at 42.5 µM]
COC(=O)C(C)=O | -0.253%
SC1CCCC1 | -0.0029%
CC(O)CC(C)O (stereo unspecified) | -0.198%
CN1C(C)(C)CC(O)CC1(C)C | 0.469%
CC(C)CCC(=O)CCC(C)C | -0.414%
CCCCCCCCCCCCCCC | 0.349%
Nc1ccc2cc(S(=O)(=O)O)cc(O)c2c1N=Nc1ccccc1C(F)(F)F | 0.138%
C=C(C)C(=O)OCCOP(=O)(O)OCCOC(=O)C(=C)C | 0.764%
O=Cc1ccccc1Cl | -0.873%
CC(C)=CCCC(C)CC(=O)O (stereo unspecified) | -2.51%
CC(C)(COC(=O)c1ccccc1)COC(=O)c1ccccc1 | 3.72%
